# Compounds without any hit were thinned out: in the full panel of roughly 83,000, 20% have a hit.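 The test compound was applied at a single concentration to cells in 96-well plates for 48 hours, and percent growth was recorded.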 Unmarked numbers belong to inactive results. Active and inactive are the calls of the source.
# Test system: CCRF-CEM leukemia
# Assay: NCI-60 one-dose screen, 48 h (100 = growth as untreated, 0 = no growth, -100 = all killed)
# Conditions: 10 µM unless noted
# Protocol: Growth inhibition of the CCRF-CEM human tumor cell line is measured as a screen for anti-cancer activity. Cells are grown in 96 well plates and exposed to the test compound for 48 hours. Compounds are tested at a single concentration, which is 10^-5 M for most compounds. The reported endpoint is percent growth (GI% or GIPRCNT), where numbers from 0 - 100% represent growth inhibition, and numbers from -100% - 0 represent cell death. For example, a value of 40 represents 60% growth inhibition. A value of 0 means no net growth occurred over the course of the experiment. A value of -40 indicates 40% of cells at the beginning of the experiment died by the end of the experiment. A value of -100 means all cells are dead at the end of the experiment.
# NCI-60 Human Tumor Cell Lines Screen was performed using the standard one-dose NCI protocol, which is described in more detail at https://dtp.cancer.gov/discovery_development/nci-60/default.htm.
# Compounds with GIPRCNT values below 10 were considered active. Activity score was based on GIPRCNT using the following formula: […]
# Score is 0 for GIPRCNT values of 100 or above, 50 for GIPRCNT values of 0, and 100 for GIPRCNT values of -100.
row,Structure (SMILES),growth
1,Clc1ccc(-c2csc(N/N=C/c3nc4ccccc4n3C3CC3)n2)cc1,93.7%
2,COc1cc2cc(Oc3ccc(NC(=O)Nc4cc(C(F)(F)F)cc(C(F)(F)F)c4)cc3)c(C)nc2cc1OCCN(C)C,110%
3,C#C[C@]1(O)CC[C@H]2[C@@H]3CC=C4c5sc(Nc6cc(OC)ccc6OC)nc5CC[C@]4(C)[C@H]3CC[C@@]21C,13.9%
4,Cn1ccnc1C(=O)/C=C/c1ccc(C(=O)Nc2ccc(NC(=O)CCNC(=O)c3csc(Br)n3)cc2)cc1,12.9%
5,O=C(O)CNS(=O)(=O)c1ccc(Oc2ccc(S(=O)(=O)NCC(=O)O)cc2)cc1,100%
6,COc1cc2c3c(n(CCCNC4CCCC4)c(=O)c2cc1OC)-c1cc2c(cc1C3=O)OCO2,-13.8% (active)
7,O=C(Nc1cccc(Cl)c1)Nc1nc2ccc([N+](=O)[O-])cc2s1,9.48% (active)
8,C=C(C)[C@@H]1CC[C@]2(C(=O)NCCCN(CCC#N)CCC#N)CC[C@]3(C)[C@H](CC[C@@H]4[C@@]5(C)CCC(=O)C(C)(C)[C@@H]5CC[C@]43C)[C@@H]12,103%
9,COc1ccc(CCN2C(=O)CSC2=S)cc1OC,63%
10,CCC(CC)N1C(=O)/C(=c2\sc3n(c2=O)C2C(NN=3)N(CC)C(=O)N2CC)c2ccccc21 (stereo not given),15.8%
11,CN1CCN(Cc2ccc(NC(=O)c3cncc(C#Cc4cnc5ccc(NC6CCOCC6)nn45)c3)cc2C(F)(F)F)CC1,3.15% (active)
12,C/C(=N\NC(=O)CSc1nc2sc3c(c2c(=O)n1-c1ccccc1)CCC(C)C3)c1ccc(Cl)cc1 (stereo not given),12.6%
13,Cc1ccccc1/C=C/c1nn2c(-c3ccoc3C)nnc2s1,108%
14,Cn1cc(-c2nn3cc(-c4cccnc4)nc3s2)c2cc(F)ccc21,89.2%
15,Cc1cc(C(=O)Nc2ccc(SC#N)cc2)c(C)o1,28.8%
16,CS(=O)c1nccc(-c2c(-c3ccc(F)c(OCCc4ccccc4)c3)nc3sccn23)n1 (stereo not given),49.8%
17,COc1ccc2c(C3=C(c4cn(C)c5ccccc45)C(=O)NC3=O)coc2c1,18.8%
18,CC1CCc2c(sc3nc(SCC(=O)N/N=C/c4ccc(Cl)cc4)n(-c4ccccc4)c(=O)c23)C1 (stereo not given),109%
19,COc1ccc(OC)c([C@H]2c3[nH]c4ccccc4c3C[C@H]3C(=O)N(CCCCCCC(=O)NO)CC(=O)N23)c1,46.1%
20,c1ccc(-c2n(Cc3ccc4ccccc4c3)c3c4ccccc4c4ccccc4c3[n+]2Cc2ccc3ccccc3c2)cc1,-18.9% (active)

row,Structure (SMILES),growth
1,CS(=O)(=O)c1ccc2c(c1)c1c(n2Cc2ccc(Cl)cc2)CCCC1,81.9%
2,Oc1ccc(CSc2nnc(-c3ccncc3)n2-c2ccccc2)c2cccnc12,13.1%
3,Cc1ccc(NC(=O)N[C@@H](Cc2cc(F)cc(F)c2)C(=O)NC2C(=O)N3CCC[C@H]3C(=O)N3CCCC[C@H]3C(=O)N[C@@H](C)C(=O)N3C[C@H](C)C[C@H]3C(=O)O[C@H]2C)c(F)c1 (stereo not given in full),34.2%
4,O=C(Nc1ccc(-c2nc(-c3cccc(O)c3)c(-c3ccnc(Br)c3)[nH]2)cc1)c1ccccc1,3.66% (active)
5,Cc1occc1-c1nc2s/c(=C\c3cn(-c4ccccc4)nc3-c3ccccc3)c(=O)n2n1,90.9%
6,N#C/C(=C\c1ccc(Cl)cc1Cl)C(N)=O,89.7%
7,Cc1ccc(/C=C/c2nn3c(-c4ccco4)nnc3s2)cc1,98.9%
8,COc1cccc(/C=C/C(=O)c2ccc(NC(=O)COc3cccc4cccnc34)cc2)c1,95.3%
9,Cc1cn(-c2cc(NC(=O)c3cncc(C#Cc4cnc5ccc(O[C@H]6CCOC6)nn45)c3)cc(C(F)(F)F)c2)cn1,95.6%
10,COc1ccc(-c2nc3cc(Cl)c(Cl)cc3n2CC(=O)N=Nc2c(O)[nH]c3ccc(Cl)cc23)cc1,37.4%
11,Cc1cn(-c2cc(NC(=O)c3cncc(C#Cc4cnc5ccc(OCCCS(C)(=O)=O)nn45)c3)cc(C(F)(F)F)c2)cn1,6.72% (active)
12,Clc1ccc(-c2nc3ccc(/C(=N\N=C\c4ccccc4)c4ccccc4)cc3[nH]2)cc1,71%
13,O=C1c2c(c3c4cc(Br)ccc4[nH]c3c3ccc4ccccc4c23)C(=O)N1CCN1CCCCC1,-0.774% (active)
14,COc1ccc(-c2nnc(/N=C3/C(=O)Nc4ccc(Br)cc43)o2)cc1,96%
15,CS(=O)c1nccc(-c2c(-c3ccc(F)c(OCCc4ccc(F)cc4)c3)nc3sccn23)n1 (stereo not given),14.5%
16,COc1ccc(-c2nc3cc(Cl)c(Cl)cc3n2CC(=O)N=Nc2c(O)[nH]c3ccccc23)cc1,39.9%
17,O=c1[nH]c(CCl)nc2c1cnn2-c1ccccc1,101%
18,C[C@H]1[C@H](C)CC[C@]2(COC(=O)c3cccnc3)CC[C@]3(C)C(=CC[C@@H]4[C@@]5(C)CCCNC(C)(C)[C@@H]5CC[C@]43C)[C@H]12,50.1%
19,COc1cc2c3c(n(CCCNC4CCCCC4)c(=O)c2cc1OC)-c1cc2c(cc1C3=O)OCO2,-25.3% (active)
20,CC1(C)CC[C@]2(C(=O)N3CCCNCC3)CC[C@]3(C)C(=CC[C@@H]4[C@@]5(C)CCC(=O)C(C)(C)[C@@H]5CC[C@]43C)[C@H]2C1,90.6%

# From PubChem BioAssay (NCI)
